Source: PubChem BioAssay AID651704 (Broad Institute, 2012)
Several values for one entry are separate records, joined by “and”; a condition that tells them apart may be missing. Equal values may be shown once. In all, about 350,000 compounds went through this assay and about 1,600 (0.46%) were called active.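 How the source made its calls: active means every replicate reaching a set inhibition limit, whatever the replicate mean (cut at about 25% in these data); inconclusive means mean inhibition reaches that limit but some replicates miss it; inactive means the rest.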 Shown is part of a subset that was picked to be rich in actives. Some structures have more than one record in an assay (separate samples or runs), and their calls can disagree.

Target: Protein AF-9 (Homo sapiens) (UniProt P42568)
Sequence (P42568 whole entry, looked up): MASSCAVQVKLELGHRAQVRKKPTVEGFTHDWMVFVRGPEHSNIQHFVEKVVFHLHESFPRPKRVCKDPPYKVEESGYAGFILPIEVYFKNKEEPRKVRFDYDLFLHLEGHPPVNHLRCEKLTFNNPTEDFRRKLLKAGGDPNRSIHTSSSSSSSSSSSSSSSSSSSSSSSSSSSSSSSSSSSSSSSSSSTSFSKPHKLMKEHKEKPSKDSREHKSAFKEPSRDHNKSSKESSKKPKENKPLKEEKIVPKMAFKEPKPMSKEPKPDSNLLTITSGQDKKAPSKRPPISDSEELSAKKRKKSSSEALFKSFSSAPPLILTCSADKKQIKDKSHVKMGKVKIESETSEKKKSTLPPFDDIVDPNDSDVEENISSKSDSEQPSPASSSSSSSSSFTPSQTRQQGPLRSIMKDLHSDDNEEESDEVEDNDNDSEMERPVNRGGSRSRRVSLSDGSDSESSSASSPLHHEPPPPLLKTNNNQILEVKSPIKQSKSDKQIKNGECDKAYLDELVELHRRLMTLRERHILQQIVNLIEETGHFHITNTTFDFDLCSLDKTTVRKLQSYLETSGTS
Test: MLL-AF4/AF9 protein interaction blockers – biochemical, AlphaScreen, biotin-AF4 peptide, FLAG-AF9, single point, primary screen (AID 651704);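 further: 0% = plate neutral control median and 100% = total signal loss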
Details: biotin-AF4 peptide binding to FLAG-AF9, at 10 µM, stronger effect = higher value

SMILES | inhibition
Cc1ccc2c(c1)C1CN(C)CCC1N2C(=S)Nc1ccc(OC(F)F)cc1 (configuration not stated) | 5.25% (inactive)
CCS(=O)(=O)N1CCC(N2CCN(c3ccccc3)CC2)CC1 | -4.72% (inactive)
CCCNC(=O)N1CC2(CCN(Cc3ccc(F)cc3)CC2)c2c([nH]c3cc(OC)ccc23)[C@@H]1CO | 29.6% (active)
O=C(Nc1ccccc1)C1CCN(C(=O)c2ccc(Br)cc2)CC1 | -2.26% (inactive)
CC(C)C[C@@H](COCc1ccc(Cl)cc1)N1CCN(C(=O)c2ccc(Cl)cc2Cl)CCC1=O | 1.49% (inactive)
COc1ccc2c3c([nH]c2c1)[C@H](CO)N(Cc1cccc(F)c1)CC31CCN(Cc2ccccn2)CC1 | 6.18% (inactive)
COc1ccc2c3c(n(C)c2c1)[C@H](CO)N(Cc1cccnc1)CC31CCN(Cc2cccnc2)CC1 | 13.7% (inactive)
CN(C)c1ccc(Nc2c3c4c(cccc4n(C)c2=O)C(=O)c2ccccc2-3)cc1 | 64.1% (active)
Cc1noc(C)c1NC(=O)N(C)C[C@H]1Oc2ccc(N(C)C)cc2CC(=O)N([C@H](C)CO)C[C@H]1C | -0.871% (inactive)
CN(Cc1c(F)cccc1Cl)C(=O)CNC(=O)c1ccc2c(c1)OCO2 | 34.1% (active)
C[C@H](CO)N1C[C@H](C)[C@@H](CN(C)Cc2ccc(Oc3ccccc3)cc2)Oc2ccc(NS(=O)(=O)c3ccc(F)cc3)cc2CC1=O | 1.77% (inactive)
Cc1ccc(N2CC(C(=O)NCCS(=O)(=O)N3CCN(c4ccccc4)CC3)CC2=O)cc1 (configuration not stated) | 0.43% (inactive)
N#C[C@@H]1[C@@H](c2ccccc2C2=CCCC2)[C@H](CO)N1C(=O)NC1CCCC1 | 2.11% (inactive)
COc1ccccc1-c1ccc([C@H]2[C@@H](CO)N(CC3CC3)C23CN(S(C)(=O)=O)C3)cc1 | 0.485% (inactive)
O=S(=O)(NC1CCCCC1N1CCN(c2ccccc2F)CC1)c1ccccc1 (configuration not stated) | 5.55% (inactive)
O=C(C1CCCCC1)N1CC(=O)N2[C@H](CO)[C@@H](c3ccc(C#Cc4cccc(F)c4)cc3)[C@@H]2C1 | -3.43% (inactive)
O=C(C[C@@H]1CC[C@@H]2[C@H](COC[C@@H](O)CN2S(=O)(=O)c2ccccc2)O1)NCC1CCCCC1 | 33.9% (active)
C[C@@H]1CCCCO[C@@H](CN(C)Cc2ccncc2)[C@H](C)CN([C@H](C)CO)C(=O)c2cc(N(C)C)ccc2O1 | 1.48% (inactive)
N#C[C@@H]1[C@H](c2ccccc2C2=CCCCC2)[C@@H](CO)N1S(=O)(=O)c1cccc(F)c1 | -2.55% (inactive)
C/C=C/c1ccc([C@@H]2[C@@H](CO)N(C(=O)CN(C)C)C23CN(C(=O)C2CCCC2)C3)cc1 | 4.6% (inactive)
N#Cc1cccc(-c2ccc(C3[C@@H]4CN(C(=O)C5CCC5)C[C@H]3N4)cc2)c1 (some centres not stated) | -2.89% (inactive) and 1.48% (inactive)
Cc1ccccc1S(=O)(=O)N1CC(=O)N2[C@H](CO)[C@@H](c3ccc(C#Cc4ccccc4)cc3)[C@H]2C1 | -0.846% (inactive)
COc1ccccc1C#Cc1ccc([C@@H]2[C@H](CO)N3CCCCN(C(=O)C4CCCC4)C[C@@H]23)cc1 | 6.51% (inactive)
O=C(NCCNc1ccccc1[N+](=O)[O-])c1ccccc1F | 0.524% (inactive)

SMILES | inhibition
O=C(Nc1c[nH]c(=O)[nH]c1=O)OCc1ccccc1 | 2.62% (inactive)
CO[C@@H]1CN(C)C(=O)c2ccc(NC(C)=O)cc2OC[C@@H](C)N(Cc2ccc(-c3ccccn3)cc2)C[C@H]1C | 2.32% (inactive)
COc1ccc2c3c(n(C)c2c1)[C@H](CO)N(C(=O)Nc1c(C)noc1C)CC31CN(CC2CC2)C1 | 1.61% (inactive)
C#CCOCCOCCOCCNc1nc(N2CCN(C(=O)[C@H](CCCN=C(N)N)n3cc(C(N)[C@@H](C)CC)nn3)CC2)nc(N2CCN(C(=O)[C@H](CO)n3cc([C@@H](N)C(C)C)nn3)CC2)n1 (some centres not stated) | 29.3% (active)
O=C(Nc1ccccc1)N1CC(=O)N2[C@@H](CO)[C@H](c3ccc(C#CC4CCCC4)cc3)[C@@H]2C1 | 7.61% (inactive)
Cc1ccc(Nc2cc(C)nc3c(C)ccc([N+](=O)[O-])c23)cc1 | 33.4% (active)
C[C@H]1CN([C@@H](C)CO)C(=O)Cc2cc(N(C)C)ccc2O[C@@H]1CN(C)Cc1ccc(-c2ccccc2)cc1 | 51.6% (active)
Cc1ccc(S(=O)(=O)Nc2ccc3c(c2)C(=O)N([C@@H](C)CO)C[C@@H](C)[C@@H](CN(C)S(=O)(=O)c2ccc(C)cc2)O3)cc1 | -1.03% (inactive)
CCOc1cc(N2CCOCC2)c(OCC)cc1NC(=O)C1=NN(c2cccc(C)c2)C(=O)CC1 | 31.5% (active)
COc1cccc(C2c3[nH]c4ccccc4c3CCN2Cc2cccc(C)n2)c1 (configuration not stated) | 16.4% (inactive)
CCCC#Cc1ccc([C@@H]2[C@@H](CO)N3C(=O)CN(C(=O)c4ccncc4)C[C@@H]23)cc1 | -2.52% (inactive)
Cc1ccc(S(=O)(=O)NCC[C@H]2CC[C@H](NC(=O)c3ccccn3)[C@H](CO)O2)cc1 | 1.07% (inactive)
Cc1ccc(NC(=O)c2ccco2)cc1 | 2.52% (inactive)
COc1ccc2c3c(n(C)c2c1)[C@@H](CO)N(Cc1ccncc1)CC31CN(C(=O)C2CCCCC2)C1 | -2.52% (inactive)
C#CCOCCOCCOCCNc1nc(N2CCN(C(=O)[C@H](CO)n3cc([C@@H](N)C(C)C)nn3)CC2)nc(N2CCN(C(=O)[C@H](CCC(=O)O)n3cc([C@@H](N)[C@H](C)CC)nn3)CC2)n1 | 0.229% (inactive)
Cc1ccc2c(c1)C1CN(C)CCC1N2S(=O)(=O)c1ccc(Oc2ccc([N+](=O)[O-])cc2)cc1 (configuration not stated) | 20.9% (inactive) and 27.4% (active)
CNC(=O)CN1C(=O)NC(c2ccccc2)(c2ccccc2)C1=O | 0.637% (inactive)
CN(C)C(=O)C[C@@H]1CC[C@@H](NC(=O)NC2CCCC2)[C@@H](CO)O1 | -1.49% (inactive)
COc1ccccc1N(CC(=O)Nc1ccccc1C(=O)N1CCCC1)S(C)(=O)=O | 50.9% (active)
COc1cccc(C#Cc2ccc([C@@H]3[C@H](C#N)N[C@H]3CO)cc2)c1 | -2.01% (inactive)
O=C(Nc1nnc(COc2ccccc2)s1)Nc1ccccc1F | 36% (active)
O=C(c1ccc(F)cc1)N1CCC(n2nnc3ccccc32)CC1 | -0.54% (inactive)
Cc1cccc(-c2ccc([C@@H]3[C@H]4CN(C(=O)c5ccccc5)CC(=O)N4[C@H]3CO)cc2)c1 | 2.35% (inactive)
